# Experimental data reported in PubChem BioAssay (NCATS).
# “And” between values parts separate entries of the source, which are not always exact repeats. Identical values can stand only once. Values without a mark were called inactive. Results filed as inconclusive are left out. The source made the active and inactive calls. Unless noted, the call rests on the fitted dose curve; in most records, active means well fitted curve in the direction sought with a large enough effect in the repeat runs; inconclusive means weak or mixed curves; inactive means no such curve, though single readings can be large; an effect the other way counts as inactive or inconclusive.
# Tested on: not listed separately
# Assay: qHTS assay for small molecule agonists of the antioxidant response element (ARE) signaling pathway measured by Nrf2-dependant transcriptional activity - cell viability counter screen (AID 720653); further: potency means the concentration at half of the fitted maximal effect; on max response: on the % scale 0 is the no-effect control and ±100 the full control effect
# Settings: ARE-bla HepG2 viability, CellTiter-Glo ATP luminescence, 16 h; max response: stronger effect = lower value
# Summary of the method: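 ARE-bla HepG2 cells (2,000/well) rested 5 hrs at 37C/5% CO2, then exposed to compounds in DMSO for 16 hrs. Viability was read in the same wells as intracellular ATP by luminescence, 30 min at room temperature after reagent addition.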
Structure (SMILES),max response,Potency
CNC(=O)Oc1ccc2c(c1)[C@]1(C)CCN(C)[C@@H]1N2C,-1.23%,–
Cc1c(O)cccc1C(=O)N[C@@H](CSc1ccccc1)[C@H](O)CN1C[C@H]2CCCC[C@H]2C[C@H]1C(=O)NC(C)(C)C,–,44.7 µM (active)
CN(C)CCCN1c2ccccc2CCc2ccccc21,-13.3%,–
CC(CN1c2ccccc2Sc2ccccc21)N(C)C (stereo not given),-20.1%,–
O=C1NS(=O)(=O)c2ccccc21,-2.82%,–
CC1=C(/C=C/C(C)=C/C=C/C(C)=C/C(=O)O)C(C)(C)CCC1,-2.09% and 3.64%,–
NC(=O)N/N=C/c1ccc([N+](=O)[O-])o1,-20.9%,–
CC(O)COc1ccccc1 (stereo not given),-6.41%,–
COc1ccc(Cl)cc1C(=O)NCCc1ccc(S(=O)(=O)NC(=O)NC2CCCCC2)cc1,-18.1%,–
CC(O)CN(CCN(CC(C)O)CC(C)O)CC(C)O (stereo not given),-0.296%,–
CCCCCCCCCCCCOS(=O)(=O)O,-1.36% [middle of 4 runs],–
CCCCOC(=O)c1ccc(O)cc1,4.31% and -13.4%,–
O=C1c2c(O)cccc2Cc2cccc(O)c21,-0.576%,–
CCOC(=O)c1ccc(O)cc1,-0.862%,–
CCCc1c(OCCCCc2nn[nH]n2)ccc(C(C)=O)c1O,2.63%,–
Cc1cccc(Nc2cc(Cl)nc(SCC(=O)O)n2)c1C,-4.18%,–
Cc1cc(CC(=O)O)n(C)c1C(=O)c1ccc(Cl)cc1,-9.23%,–

# Target: Hexokinase-4 (Homo sapiens) + Glucokinase regulatory protein (Homo sapiens) (UniProt P35557+Q14397)
# Assay: qHTS assay for inhibitors of recombinant human GCK-GKRP interaction: Diaphorase-coupled assay (AID 743205; active means well fitted curve in the direction sought with a large enough effect; an effect the other way counts as inactive or inconclusive)
# Settings: G6PDH/diaphorase resorufin fluorescence; series mostly up to 57.5 µM; activity change, positive = activation: at the top concentration
# Summary of the method: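 Resorufin fluorescence (525/590 nm), read each minute over 30 min, reports GCK activity coupled via G6PDH and diaphorase. Reaction: 10 nM GST-GCK, 10 nM FLAG-GKRP, 5 mM glucose, 0.4 mM ATP, 0.15 mM NADP+, 0.1 mM resazurin.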
# Sequence of Hexokinase-4 (Homo sapiens) + Glucokinase regulatory protein (Homo sapiens) (P35557 whole entry, looked up): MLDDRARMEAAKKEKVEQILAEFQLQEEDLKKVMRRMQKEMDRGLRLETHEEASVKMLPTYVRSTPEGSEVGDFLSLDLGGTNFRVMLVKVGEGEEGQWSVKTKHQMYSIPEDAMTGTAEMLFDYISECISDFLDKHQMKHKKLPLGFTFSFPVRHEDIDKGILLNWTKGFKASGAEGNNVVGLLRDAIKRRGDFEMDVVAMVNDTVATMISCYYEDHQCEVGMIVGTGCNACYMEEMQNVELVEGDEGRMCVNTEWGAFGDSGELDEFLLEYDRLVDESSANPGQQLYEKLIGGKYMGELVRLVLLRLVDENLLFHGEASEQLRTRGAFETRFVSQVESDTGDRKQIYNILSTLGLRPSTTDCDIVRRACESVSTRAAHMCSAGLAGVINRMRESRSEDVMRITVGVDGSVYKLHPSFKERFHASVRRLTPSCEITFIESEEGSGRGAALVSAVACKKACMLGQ
# Sequence of Hexokinase-4 (Homo sapiens) + Glucokinase regulatory protein (Homo sapiens) (Q14397 whole entry, looked up): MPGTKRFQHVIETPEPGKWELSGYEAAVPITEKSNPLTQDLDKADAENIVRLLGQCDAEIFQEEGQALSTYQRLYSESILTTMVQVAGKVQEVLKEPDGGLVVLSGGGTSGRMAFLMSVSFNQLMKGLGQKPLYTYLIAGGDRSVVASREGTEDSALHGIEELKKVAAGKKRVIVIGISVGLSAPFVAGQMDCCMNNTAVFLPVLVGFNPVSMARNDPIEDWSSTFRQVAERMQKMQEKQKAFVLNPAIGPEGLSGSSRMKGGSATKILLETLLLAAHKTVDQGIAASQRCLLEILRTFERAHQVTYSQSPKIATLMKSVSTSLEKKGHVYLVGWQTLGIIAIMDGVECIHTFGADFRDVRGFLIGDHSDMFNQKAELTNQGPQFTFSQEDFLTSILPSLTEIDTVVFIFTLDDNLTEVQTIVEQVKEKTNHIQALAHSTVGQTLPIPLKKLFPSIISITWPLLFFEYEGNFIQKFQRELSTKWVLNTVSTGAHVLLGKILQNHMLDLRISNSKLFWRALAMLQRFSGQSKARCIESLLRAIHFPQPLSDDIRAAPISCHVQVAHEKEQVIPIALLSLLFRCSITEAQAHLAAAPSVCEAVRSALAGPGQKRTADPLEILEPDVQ
row,Structure (SMILES),"activity change, positive = activation"
1,COC(=O)C1=C(C)NC(C)=C(C(=O)OC)C1c1ccccc1[N+](=O)[O-],-5.26%
2,C[C@]12C[C@H](O)[C@H]3[C@@H](CCC4=CC(=O)CC[C@@]43C)[C@@H]1CC[C@@H]2C(=O)CO,-2.92%
3,C[C@]12CC[C@@H]3c4ccc(O)cc4CC[C@H]3[C@@H]1CCC2=O,-0.313%
4,NC(=O)c1ncn([C@@H]2O[C@H](CO)[C@@H](O)[C@H]2O)n1,-1.32%
5,CN(C)CCOC(C)(c1ccccc1)c1ccccn1 (stereo not given),0.274%
6,CC(CN1c2ccccc2Sc2ccccc21)N(C)C (stereo not given),-0.149%
7,CC1=C(/C=C/C(C)=C/C=C/C(C)=C/C(=O)O)C(C)(C)CCC1,-4.09%
8,COc1ccc(Cl)cc1C(=O)NCCc1ccc(S(=O)(=O)NC(=O)NC2CCCCC2)cc1,1.69%
